Hits are enriched below; roughly 4.4% of the tested compounds scored in any of these assays.
HUVEC tox IL1B – cytotoxicity in IL-1B stimulated HUVEC, primary screen, cytotoxicity control for IL-1B NFkB translocation project, imaging, Hoechst nuclear count, IL-1B stimulus | HUVEC cell count loss | cell count reduction, % at 2 µM | 94,000 tested, 0.41% active | AID 845, 2007;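 active means cell count reduction more than 3 SD above the screen-wide mean, cut at about 70% in these data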;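 further: normalized per plate to untreated control cells as the no-loss baseline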
NFkB transloc pot – enhancers of NFkB p65 translocation in HUVEC – imaging, IL-1B stimulus, high-content imaging, primary screen. HUVEC IL-1B NFkB p65 nuclear translocation imaging. activation, % at 2 µM. 94,000 tested, 0.3% active. AID 819, 2007;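 active means activation above 40%, about the mean plus 3 SD, also judged a hit on visual image review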;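 further: percent activation is computed from the nuclear over cytoplasmic p65 intensity ratio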
IL1B NFkB inh – inhibitors of IL-1B driven NFkB p65 nuclear import, primary screen, imaging, HUVEC, IL-1B stimulus, high-content imaging. 94,000 tested, 0.43% active. HUVEC IL-1B NFkB p65 nuclear translocation imaging. inhibition, % at 2 µM;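 active means inhibition above about 30% together with a positive call from visual inspection of the well image, limit read from the data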;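 further: nuclear over cytoplasmic p65 intensity ratio measured by imaging; 0% = IL-1B stimulated DMSO wells and 100% = unstimulated DMSO wells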
Cav3 T inh – Cav3.2 calcium influx blockers – cell-based, Fluo-4 calcium fluorescence, FDSS, MLSMR library, primary screen; Cav3.2-expressing cells; hits give low values; B-score at 10 µM; 100,000 tested, 4% active; Voltage-dependent T-type calcium channel subunit alpha-1H (Homo sapiens), O95180;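 active means single-dose well whose peak fluorescence ratio is a statistical outlier from its plate by either plate-standardised score or position-corrected B-score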
The depositor's hits bear a star; x = not tested or not shown.

SMILES	HUVEC tox IL1B	NFkB transloc pot	IL1B NFkB inh	Cav3 T inh
O=C(c1cccs1)N(Cc1nc2sc3c(c2c(=O)[nH]1)CCCC3)C1CCCC1	-27.5	1.9	-1.9	-1.86
Cc1noc(C)c1CSc1nc2ccccc2c(=O)n1-c1ccc(Cl)cc1	88.7*	-1.4	1.4	-2.91
O=C(CSc1cn(Cc2ccccc2)c2ccccc12)Nc1nccs1	-16.2	1.4	-1.4	-4.35*
Cc1ccc(NC(=O)N2CCC(O)(c3ccc(Cl)cc3)CC2)cc1	0.5	19.6	-19.6	-4.27*
CC1CC(N(C(=O)C2CC2)c2ccccc2)c2ccccc2N1C(=O)C1CC1 (stereo not drawn)	-16.2	-2.1	2.1	-1.61
C[C@H](NC(=O)c1ccccc1Cl)C(=O)OC(C(=O)Nc1cc(C(F)(F)F)ccc1Cl)c1ccccc1 (stereo partly drawn)	11.0	7.5	-7.5	-8.43*
NS(=O)(=O)c1ccc(S(=O)(=O)N2CCCC2)cc1	12.7	-2.4	2.4	-0.456
COc1ccc(C2CC(=O)c3cnc(NC(=O)c4ccccc4OC)nc3C2)c(OC)c1 (stereo not drawn)	-6.0	4.1	-4.1	-0.882
O=C1c2ccccc2C(=O)N1CCCCN(C(=O)c1ccco1)c1ccc(Cl)cc1	-24.9	34.9	-34.9	-8.47*
O=c1c2ccccc2c(-c2ccccc2)nn1Cc1ccc(Cl)cc1	-10.4	24.3	-24.3	0.662
Brc1ccc(C2C3=C(Nc4ncnn42)c2ccccc2OC3c2ccncc2)cc1 (stereo not drawn)	-13.6	24.1	-24.1	-4.93*
Cc1cc2cc(CNC(=O)c3ccc(Br)o3)ccc2[nH]1	x	x	x	-6.04*
COC(=O)c1nn(-c2ccccc2)c(-c2ccccc2)c1C(=O)c1ccccc1	-11.0	19.1	-19.1	-7.79*
CC(=O)n1cc(C(C[N+](=O)[O-])SCCN)c2ccccc21 (stereo not drawn)	2.1	1.6	-1.6	-3.78*
CCOC(=O)C(C(=O)NCc1ccc(F)cc1)c1ncc(C(F)(F)F)cc1Cl (stereo not drawn)	85.8*	-19.5	19.5	-1.07
O=C1c2ccccc2CCC12N=NCC2c1ccc(Cl)cc1 (stereo not drawn)	16.3	10.9	-10.9	-2.18
CCCCCCCOc1ccc(OC(=O)c2ccncc2)cc1	-16.4	14.0	-14.0	0.818
COc1ccc(NC(=O)CSc2nc3ccccc3cc2Cc2ccccc2)cc1	-16.4	7.1	-7.1	-4.19*
Cc1ccc2oc(=O)n(Cc3ccccc3OC(C)C)c2c1	2.1	-2.3	2.3	-6*
COc1ccccc1N1CCN(C(=O)c2ccc3c(Cl)c4c(nc3c2)CCCC4)CC1	x	x	x	-0.722
Cc1ccc(/C(O)=C2\C(=O)C(=O)N(c3cc(C)on3)C2c2cccc(Cl)c2)cc1 (stereo not drawn)	2.6	14.0	-14.0	-3.1*
Cc1ccc(N(CC(=O)N/N=C/c2ccc(OC3CSC3)cc2)S(=O)(=O)c2ccccc2)cc1	-18.0	13.8	-13.8	-2.71*
CC(=O)c1ccc(NC(=O)c2ccn[nH]2)cc1	12.9	-9.2	9.2	0.87
CC1C/C(=N\NC(=S)NC(C)C)CC(C)(C)C1 (stereo not drawn)	-36.4	11.7	-11.7	-0.504
Cc1ccc(S(=O)(=O)NC2CCCc3ccccc32)cc1C (stereo not drawn)	-57.6	11.9	-11.9	-4.17*
SMILES	HUVEC tox IL1B	NFkB transloc pot	IL1B NFkB inh	Cav3 T inh
CC(Sc1nnc(-c2ccc(Cl)cc2Cl)n1Cc1ccccc1)C(=O)Nc1nccs1 (stereo not drawn)	-1.8	-0.4	0.4	-8.18*
Cc1ccc(C(c2nnnn2C(C)(C)C)N(Cc2ccco2)Cc2cccs2)cc1 (stereo not drawn)	x	x	x	-5.14*
Clc1ccc(-c2nc3cnccn3c2Nc2ccc3c(c2)OCO3)cc1	-52.9	18.5	-18.5	-3.11
COC(=O)C(Cc1ccccc1)NC(=O)COc1ccc(C(C)(C)C)cc1 (stereo not drawn)	2.5	0.5	-0.5	-6.09*
COc1ccc(CCN2CCC(Nc3nc4ccccc4n3Cc3ccc(F)cc3)CC2)cc1	x	x	x	-4.96*
O=C(CNC(=O)OCc1ccccc1)NCC(=O)N1CCCC1C(=O)OCc1ccccc1 (stereo not drawn)	-3.0	-3.8	3.8	0.0272
C=CCSC1=C(C#N)C(c2ccccc2)CC(=O)N1 (stereo not drawn)	0.3	2.9	-2.9	0.502
Cc1ccccc1-n1nc2c(c1NC(=O)c1ccc(Br)o1)CSC2	-57.0	19.0	-19.0	-4.73*
CCOC(=O)C1=C(O)/C(=C/c2ccc(C)o2)SC1=NC(=O)c1ccccc1C	19.0	-7.4	7.4	x
O=C(CN(Cc1cccs1)C(=O)CSc1nnc(COc2ccccc2)o1)NC1CCCCC1	-20.2	13.3	-13.3	-0.224
O=C(NCCSCc1ccco1)Nc1cccc(Cl)c1	-11.0	1.4	-1.4	-4.46*
O=C(Nc1ccc(Cl)cc1)[C@@H]1[C@@H]2C(=O)N(c3ccc(Cl)cc3)C(=O)[C@@H]2[C@H]2C=CC=NN21	-84.6	-5.8	5.8	-5.85*
CCCCCCC1NC(C(=O)O)CS1 (stereo not drawn)	19.2	-8.9	8.9	-0.0826
Cc1cc(NC(=O)CCC(=O)N(CC(=O)NC2CCCC2)c2ccc3c(c2)OCCO3)no1	-4.5	-5.6	5.6	-0.0159
CC1(C)Cc2c(C#N)c(NCCCO)nc(-c3ccccc3)c2CO1	x	x	x	0.0299
c1ccc(-c2nnc(SCc3nc4ccccc4[nH]3)n2Cc2ccco2)cc1	-36.7	-8.4	8.4	0.541
CCOC(=O)Nc1ccc(C)cc1Br	10.2	-11.1	11.1	1.37
COc1cccc(C(=O)Nc2nnc(-c3cccs3)s2)c1	7.8	30.7	-30.7	0.0478
CCC(C)(C(=O)NC1CCCCC1)N(Cc1cccs1)C(=O)Cc1cccs1 (stereo not drawn)	-10.3	11.4	-11.4	-7.69*
CCOC(=O)CNC(=O)CSc1ncnc2c1cnn2-c1ccc(Cl)cc1	-14.7	4.0	-4.0	-0.214
COc1ccc(S(=O)(=O)N[C@@H](Cc2ccccc2)C(=O)N2CC[C@@]3(O)CCCC[C@H]3C2)cc1	-64.0	-7.6	7.6	0.384
COc1ccc2c(c1)c(CC(=O)Nc1ccc(C)cc1)c(C)n2C(=O)c1ccc(Cl)cc1	-3.5	-7.5	7.5	-3.92*
CCOC(=O)C1CCN(C(=O)Nc2ccccc2Cl)CC1	x	x	x	0.492
CN1CCN(c2nc3nonc3nc2N2CCN(C)CC2)CC1	-13.7	31.0	-31.0	0.746
CC(C)(C)OC(=O)NCCCCCc1nnc(SCC(=O)Nc2cccc(Cl)c2)o1	-9.0	-6.8	6.8	-7.32*
SMILES	HUVEC tox IL1B	NFkB transloc pot	IL1B NFkB inh	Cav3 T inh
Cc1nc2c(-c3ccc(F)cc3)c(C)nn2c(C)c1CCC(=O)N1CCN(c2ccc(F)cc2)CC1	-1.4	-5.4	5.4	-6.17*
COc1cc(-c2nnc(SCC3(c4ccccc4)OCCO3)o2)cc(OC)c1OC	x	x	x	-1.33
CCCn1nc(NC(=O)c2cccs2)c2cc3ccccc3nc21	-17.3	4.5	-4.5	-1.59
Fc1ccc(C(c2nnnn2C2CCCC2)N(Cc2ccco2)CC2CCCO2)cc1 (stereo not drawn)	3.5	14.0	-14.0	-3.96*
COc1ccccc1OCC(=O)Nc1sc2c(c1C(=O)NCC1CCCO1)CCC2 (stereo not drawn)	-5.9	5.8	-5.8	-3.26
CCn1c(SCC(=O)Nc2cc(NC(C)=O)ccc2OC)nnc1-c1ccccn1	24.7	-9.0	9.0	0.32

Screening results (PubChem)
